Assay outcomes deposited in PubChem by Sanford-Burnham Center for Chemical Genomics.
TNAP inh Pi: human TNAP inhibition, phosphate detection; purified TNAP, pNPP, malachite green phosphate absorbance; inhibition, % at 20 µM; 21,000 tested, under 10 active
Target sequence (P05186 whole entry, looked up): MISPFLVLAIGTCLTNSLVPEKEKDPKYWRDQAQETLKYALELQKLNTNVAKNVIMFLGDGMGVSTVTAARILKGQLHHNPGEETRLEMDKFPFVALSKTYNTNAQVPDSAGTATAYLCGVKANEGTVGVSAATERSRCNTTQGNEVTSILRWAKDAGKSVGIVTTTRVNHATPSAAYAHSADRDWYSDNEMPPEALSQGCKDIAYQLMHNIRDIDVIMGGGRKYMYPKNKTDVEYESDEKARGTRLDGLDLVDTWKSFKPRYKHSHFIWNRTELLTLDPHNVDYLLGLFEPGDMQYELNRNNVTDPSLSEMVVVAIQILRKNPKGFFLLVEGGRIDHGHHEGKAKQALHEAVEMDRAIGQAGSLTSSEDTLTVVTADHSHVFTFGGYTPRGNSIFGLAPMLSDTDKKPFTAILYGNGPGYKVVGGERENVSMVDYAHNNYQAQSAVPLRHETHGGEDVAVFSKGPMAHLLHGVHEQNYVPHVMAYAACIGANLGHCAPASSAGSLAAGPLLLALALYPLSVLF
TNAP pNPP inh: blocks human TNAP p-nitrophenol release; P05186; purified TNAP, pNPP hydrolysis, absorbance 405 nm; inhibition, % at 20 µM; 21,000 tested, under 10 active
Calls only. Only a sample is shown.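 How the source made its calls: active means inhibition above 50% at the 20 µM single-dose screen; inactive means the rest.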

O=C(OCc1cc(Cl)ccc1OC(F)F)c1cc(S(=O)(=O)O)ccc1O was read as TNAP inh Pi inactive and TNAP pNPP inh inactive.
For Cc1cccc(N2CCN(C(=O)c3ccc(N4CCCC4=O)cc3)CC2)c1C the results were TNAP inh Pi inactive and TNAP pNPP inh inactive.
`O=C(NCc1ccc2c(c1)OCO2)c1nn2cccnc2c1Cl` gave TNAP inh Pi inactive and TNAP pNPP inh inactive.
For CC1=CC(C)(C)N=C(Nc2ccc(C)cc2)S1 the results were TNAP inh Pi inactive and TNAP pNPP inh inactive.
Screening COc1ccccc1Cn1c2nc3ccccc3nc2c2c(=O)n(CC(C)C)cnc21 returned TNAP inh Pi inactive and TNAP pNPP inh inactive.
Screening O=C(CN1CCC(n2nnc3cc(F)ccc32)CC1)NCCc1nc2ccccc2[nH]1 returned TNAP inh Pi inactive and TNAP pNPP inh inactive.
CC(=C1C(=O)c2ccccc2C1=O)N1CCC(C(N)=O)(N2CCCCC2)CC1 was read as TNAP inh Pi inactive and TNAP pNPP inh inactive.
CCCCCC(=O)N1CC2(C)CN(C(=O)CCCCC)CC(C)(C1)C2=O was read as TNAP inh Pi inactive and TNAP pNPP inh inactive.
For C=CCn1c(SCc2nc3ccccc3nc2C)nnc1-c1ccoc1C the results were TNAP inh Pi inactive and TNAP pNPP inh inactive.
`Cc1ccc2c(c1)[nH]c1c(=O)n(Cc3ccccn3)cnc12` gave TNAP inh Pi inactive and TNAP pNPP inh inactive.
`CCn1c(CSc2nc(C)cc(C)n2)nnc1SCC(=O)N1CCCc2ccccc21` gave TNAP inh Pi inactive and TNAP pNPP inh inactive.
Screening O=C(O)c1ccc(COCC(F)(F)C(F)F)o1 returned TNAP inh Pi inactive and TNAP pNPP inh inactive.
Screening O=S(=O)(NC1CCCC1)c1cccc(S(=O)(=O)N2CCC(n3nnc4ccccc43)CC2)c1 returned TNAP inh Pi inactive and TNAP pNPP inh inactive.
Screening Cc1ccc2nc3c(cc(C#N)c(=N)n3CC3CCCO3)c(=O)n2c1 (stereo unspecified) returned TNAP inh Pi inactive and TNAP pNPP inh inactive.
Cc1ccc(NC(=O)N2CCCC2C(=O)NCCc2ccccc2)cc1 (stereo unspecified) was read as TNAP inh Pi inactive and TNAP pNPP inh inactive.
`CCOC(=O)CC(N)c1ccc2c(c1)OCO2` (stereo unspecified) gave TNAP inh Pi inactive and TNAP pNPP inh inactive.
For O=c1c2sc3nc(N4CCOCC4)c4c(c3c2ncn1Cc1ccco1)CCCC4 the results were TNAP inh Pi inactive and TNAP pNPP inh inactive.
Screening CCOC(=O)c1cc(C)n(-c2ccc(OC)c(OC)c2)c1C returned TNAP inh Pi inactive and TNAP pNPP inh inactive.
`CCn1c(=O)c(C(=O)Nc2nc3ccccc3[nH]2)c(O)c2ccccc21` gave TNAP inh Pi inactive and TNAP pNPP inh inactive.
Screening CN(C)C(CNC(=O)CSc1nnc(-c2ccco2)o1)c1ccccc1 (stereo unspecified) returned TNAP inh Pi inactive and TNAP pNPP inh inactive.
Cc1cc(OCC(=O)Nn2cnnc2)ccc1Br was read as TNAP inh Pi inactive and TNAP pNPP inh inactive.
For COc1ccc(N(C)S(=O)(=O)c2cccc(C(=O)Nc3ccc(-n4cnnn4)cc3)c2)cc1 the results were TNAP inh Pi inactive and TNAP pNPP inh inactive.
CC1(C)SC2[C@H](NC(=O)C(NC(=O)N3CCNC3=O)c3ccccc3)C(=O)N2C1C(=O)O (stereo partly specified) was read as TNAP inh Pi inactive and TNAP pNPP inh inactive.
For CSc1nc(NC(C)=O)nc(C)c1Cl the results were TNAP inh Pi inactive and TNAP pNPP inh inactive.
Cc1c(C(=O)OCC(=O)N2CC(C)OC(C)C2)oc2ccc(Br)cc12 (stereo unspecified) was read as TNAP inh Pi inactive and TNAP pNPP inh inactive.
`Clc1ccc(-c2nn3c(-c4ccccn4)nnc3s2)c(Cl)c1` gave TNAP inh Pi inactive and TNAP pNPP inh inactive.
Cc1nc(SCC(=O)Nc2c(C)n(C)n(-c3ccccc3)c2=O)n[nH]1 was read as TNAP inh Pi inactive and TNAP pNPP inh inactive.
For CC(C)CCOc1ccc(Cl)cc1CN1CCOCC1 the results were TNAP inh Pi inactive and TNAP pNPP inh inactive.
`CCn1c(SCC(=O)N2CCN(c3ccccc3F)CC2)nnc1-c1ccoc1C` gave TNAP inh Pi inactive and TNAP pNPP inh inactive.
For CC1CCc2cccc3c2N1c1cc(C#N)c(C#N)cc1O3 (stereo unspecified) the results were TNAP inh Pi inactive and TNAP pNPP inh inactive.
`Cc1ccc(OCc2nnc(NC(=O)c3ccco3)s2)c(C)c1` gave TNAP inh Pi inactive and TNAP pNPP inh inactive.
For CCn1c(=O)c2c(nc(SCc3ccccn3)n2C)n(C)c1=O the results were TNAP inh Pi inactive and TNAP pNPP inh inactive.
O=C1CC(C(=O)Nc2ncccn2)C(c2ccccc2)O1 (stereo unspecified) was read as TNAP inh Pi inactive and TNAP pNPP inh inactive.
COc1ccc2c(c1)c(C(O)CN1CCC3(CC1)OCCO3)c(C)n2C (stereo unspecified) was read as TNAP inh Pi inactive and TNAP pNPP inh inactive.
Screening Cc1cc2nc(NC3=NCN(Cc4cccnc4)CN3)nc(C)c2cc1C returned TNAP inh Pi inactive and TNAP pNPP inh inactive.
Cc1ccc(S(=O)(=O)Cn2nnnc2CN2CCCC3(CCCCC3)C2)cc1 was read as TNAP inh Pi inactive and TNAP pNPP inh inactive.
COc1cc(NC(=O)C2CCCCC2)c(OC)cc1NC(=O)CCC(=O)NCc1ccco1 was read as TNAP inh Pi inactive and TNAP pNPP inh inactive.
CCN1CCN(C(=O)CN(c2ccccc2C)S(C)(=O)=O)CC1 was read as TNAP inh Pi inactive and TNAP pNPP inh inactive.
Cc1ccc(Nc2nc(N)nc(CN3CCN(C(=O)c4ccco4)CC3)n2)cc1Cl was read as TNAP inh Pi inactive and TNAP pNPP inh inactive.
`CCOC(=O)C1=C(C)NC(SCC(=O)Nc2nc(C)cs2)=C(C#N)C1c1cccs1` (stereo unspecified) gave TNAP inh Pi inactive and TNAP pNPP inh inactive.
CC(O)c1cccc(NC2=CC(=O)CC(C)(C)C2)c1 (stereo unspecified) was read as TNAP inh Pi inactive and TNAP pNPP inh inactive.
Screening CCOC(=O)C1(C)NC(c2ccc(OC)cc2OC)C2C(=O)N(c3cccc(OC)c3)C(=O)C21 (stereo unspecified) returned TNAP inh Pi inactive and TNAP pNPP inh inactive.
For CCS(=O)(=O)c1ccc(O)c(N2C(=O)C3C4C=CC(C4)C3C2=O)c1 (stereo unspecified) the results were TNAP inh Pi inactive and TNAP pNPP inh inactive.
For CSc1nc2nc(-c3ccccc3)cc(C(F)(F)F)n2n1 the results were TNAP inh Pi inactive and TNAP pNPP inh inactive.
`NCCCCCc1nnc(SCC(=O)c2ccc(Cl)cc2)o1` gave TNAP inh Pi inactive and TNAP pNPP inh inactive.
Screening CCC(=O)Nc1nnc(SCC(=O)Nc2ccc(F)cc2)s1 returned TNAP inh Pi inactive and TNAP pNPP inh inactive.
For COc1ccc(-c2cc(=O)oc3cc(OCc4nn[nH]n4)ccc23)cc1 the results were TNAP inh Pi inactive and TNAP pNPP inh inactive.
`CCOC(=O)C(C)Sc1nnc(-c2ccccc2O)n1-c1ccc(C)cc1` (stereo unspecified) gave TNAP inh Pi inactive and TNAP pNPP inh inactive.
For COc1ccc(OC)c(C(=O)C2COC(=O)C2)c1 (stereo unspecified) the results were TNAP inh Pi inactive and TNAP pNPP inh inactive.
CN(c1cccc(NC(=O)Cc2ccccc2)c1)S(C)(=O)=O was read as TNAP inh Pi inactive and TNAP pNPP inh inactive.
Screening Cn1c(NCc2ccco2)nc2c1c(=O)n(Cc1ccc(Cl)c(Cl)c1)c(=O)n2C returned TNAP inh Pi inactive and TNAP pNPP inh inactive.
